Our source for the log2 fold change values is the supplement of paper PMC10849652.

About 8,800 targets were measured; listed, in parts, are those with a hit and a random draw of the rest. About 0.5% of all pairs of compound and target were hits. Values without a mark were called inactive.

Common to all, as to assay: log2 fold change, soluble protein after heating vs DMSO (PISA); higher = thermal stabilisation; K562 lysate, 10 uM; active = over 0.2 and 3.5 SD of the protein, either way, in both replicates (recomputed)
Compound in test [1]: Cc1cn(-c2cc(NC(=O)c3ccc(C)c(Nc4nccc(-c5cccnc5)n4)c3)cc(C(F)(F)F)c2)cn1 [nilotinib]
The gist of the method: (§1)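 To prepare the extract, K562 pellets were dounce-homogenised in PBS pH 7.4 with 1 mM MgCl2, giving crude material at 1 mg/mL protein. This was treated with 10 μM compound for 30 min, then heated in aliquots for 3 min over 48°C-58°C before pooling and addition of NP-40 to 0.5% at 4°C. Centrifugation at 21,000xg for 90 min left soluble protein in the supernatant, which TMTpro 16plex LC-MS/MS quantified with equalised channel sums. Results are log-two fold changes in thermal stability compared with solvent controls, from duplicates.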

Compound in test [2]: Cc1nc(Nc2n[nH]c3c2CN(C(=O)N[C@H](CN(C)C)c2ccccc2)C3(C)C)c2sccc2n1
The method in brief:
as §1

Compound in test [3]: Cc1nc(Nc2ncc(C(=O)Nc3c(C)cccc3Cl)s2)cc(N2CCN(CCO)CC2)n1 [dasatinib]
The gist of the method:
as §1

Compound in test [4]: Cc1ncc(-c2ccnc(Nc3ccc(S(C)(=O)=O)cc3)n2)n1C(C)C
The gist of the method:
as §1

Compound in test [5]: Cn1cc(-c2ccc3c(c2)CCN3C(=O)Cc2cccc(C(F)(F)F)c2)c2c(N)ncnc21
The gist of the method: as §1

Compound in test [6]: Cn1cc(CNCC2CCN(c3ncc(C(=O)NO)cn3)CC2)c2ccccc21 [quisinostat]
The gist of the method:
as §1

Compound in test [7]: Cn1cncc1[C@@](N)(c1ccc(Cl)cc1)c1ccc2c(c1)c(-c1cccc(Cl)c1)cc(=O)n2C [tipifarnib]
The method in brief:
as §1

Compound in test [8]: NC(=O)Nc1cc(-c2cccc(F)c2)sc1C(=O)N[C@H]1CCCNC1
The gist of the method:
as §1

Compound in test [9]: NC(=O)c1cnc(N[C@@H]2CCCC[C@@H]2N)nc1Nc1cccc(-n2nccn2)c1
The method in brief: as §1

Compound in test [10]: NC1(c2ccc(-c3nc4ccn5c(=O)[nH]nc5c4cc3-c3ccccc3)cc2)CCC1
The gist of the method:
as §1

Compound in test [11]: NCC(=O)Nc1ccc(-n2nc(C(F)(F)F)cc2-c2ccc3c(ccc4ccccc43)c2)cc1
The method in brief: as §1

Compound in test [12]: O=C(CCCCCCC(=O)Nc1ccccc1)NO [vorinostat]
The gist of the method:
as §1

Compound in test [13]: O=C(O)c1ccc2c(c1)nc(Nc1cccc(Cl)c1)c1ccncc12 [silmitasertib]
The gist of the method:
as §1

Compound in test [14]: O=C1NC(=O)C(c2cnc3ccccn23)=C1c1cn2c3c(cc(F)cc13)CN(C(=O)N1CCCCC1)CC2
The method in brief: as §1

Compound in test [15]: c1cn2cc(-c3ccc4cn[nH]c4c3)nc(Nc3ccc(N4CCOCC4)cc3)c2n1 [entospletinib]
The method in brief: as §1

UniProt O14727, sequence (O14727 whole entry, looked up): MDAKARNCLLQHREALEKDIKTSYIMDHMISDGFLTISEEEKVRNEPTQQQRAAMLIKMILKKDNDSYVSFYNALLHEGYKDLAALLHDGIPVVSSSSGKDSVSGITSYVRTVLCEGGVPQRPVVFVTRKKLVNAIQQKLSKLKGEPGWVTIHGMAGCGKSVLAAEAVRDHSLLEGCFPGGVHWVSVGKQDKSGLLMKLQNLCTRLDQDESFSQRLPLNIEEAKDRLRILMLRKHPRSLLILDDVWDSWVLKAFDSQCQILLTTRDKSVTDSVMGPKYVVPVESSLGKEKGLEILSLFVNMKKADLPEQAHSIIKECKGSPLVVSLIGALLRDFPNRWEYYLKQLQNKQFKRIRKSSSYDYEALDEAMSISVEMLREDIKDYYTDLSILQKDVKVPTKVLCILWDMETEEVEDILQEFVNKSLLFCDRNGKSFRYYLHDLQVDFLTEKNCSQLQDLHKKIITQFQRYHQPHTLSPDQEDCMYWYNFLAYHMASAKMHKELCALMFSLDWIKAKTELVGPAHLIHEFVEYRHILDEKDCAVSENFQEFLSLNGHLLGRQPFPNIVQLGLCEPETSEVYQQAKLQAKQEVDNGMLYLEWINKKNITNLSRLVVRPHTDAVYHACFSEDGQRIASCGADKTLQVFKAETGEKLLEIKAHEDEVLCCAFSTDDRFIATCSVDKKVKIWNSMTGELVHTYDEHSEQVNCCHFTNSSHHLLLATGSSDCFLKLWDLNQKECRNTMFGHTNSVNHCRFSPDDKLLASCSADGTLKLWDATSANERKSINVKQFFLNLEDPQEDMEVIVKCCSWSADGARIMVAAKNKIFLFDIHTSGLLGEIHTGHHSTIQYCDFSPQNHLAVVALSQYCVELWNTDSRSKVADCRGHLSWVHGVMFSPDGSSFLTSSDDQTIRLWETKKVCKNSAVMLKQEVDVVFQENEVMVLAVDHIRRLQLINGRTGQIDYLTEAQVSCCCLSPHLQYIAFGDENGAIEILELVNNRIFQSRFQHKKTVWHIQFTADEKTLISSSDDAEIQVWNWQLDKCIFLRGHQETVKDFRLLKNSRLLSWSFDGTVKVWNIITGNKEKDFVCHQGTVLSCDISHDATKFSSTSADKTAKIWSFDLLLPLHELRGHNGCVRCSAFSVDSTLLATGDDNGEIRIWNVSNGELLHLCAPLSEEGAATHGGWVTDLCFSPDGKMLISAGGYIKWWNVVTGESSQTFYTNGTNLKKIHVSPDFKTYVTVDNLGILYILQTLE
UniProt Q9UH62, sequence (Q9UH62 whole entry, looked up): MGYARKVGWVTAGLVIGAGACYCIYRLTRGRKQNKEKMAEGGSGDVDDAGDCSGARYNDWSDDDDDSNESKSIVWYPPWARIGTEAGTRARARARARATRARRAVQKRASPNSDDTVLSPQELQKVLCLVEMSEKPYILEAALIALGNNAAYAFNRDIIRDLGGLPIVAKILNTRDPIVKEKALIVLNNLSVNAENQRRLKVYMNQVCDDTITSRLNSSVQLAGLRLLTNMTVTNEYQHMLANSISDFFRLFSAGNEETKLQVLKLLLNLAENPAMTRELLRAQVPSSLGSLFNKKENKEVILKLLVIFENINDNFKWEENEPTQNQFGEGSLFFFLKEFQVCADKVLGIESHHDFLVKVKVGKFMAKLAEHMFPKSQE
UniProt Q5JTZ9, sequence (Q5JTZ9 whole entry, looked up): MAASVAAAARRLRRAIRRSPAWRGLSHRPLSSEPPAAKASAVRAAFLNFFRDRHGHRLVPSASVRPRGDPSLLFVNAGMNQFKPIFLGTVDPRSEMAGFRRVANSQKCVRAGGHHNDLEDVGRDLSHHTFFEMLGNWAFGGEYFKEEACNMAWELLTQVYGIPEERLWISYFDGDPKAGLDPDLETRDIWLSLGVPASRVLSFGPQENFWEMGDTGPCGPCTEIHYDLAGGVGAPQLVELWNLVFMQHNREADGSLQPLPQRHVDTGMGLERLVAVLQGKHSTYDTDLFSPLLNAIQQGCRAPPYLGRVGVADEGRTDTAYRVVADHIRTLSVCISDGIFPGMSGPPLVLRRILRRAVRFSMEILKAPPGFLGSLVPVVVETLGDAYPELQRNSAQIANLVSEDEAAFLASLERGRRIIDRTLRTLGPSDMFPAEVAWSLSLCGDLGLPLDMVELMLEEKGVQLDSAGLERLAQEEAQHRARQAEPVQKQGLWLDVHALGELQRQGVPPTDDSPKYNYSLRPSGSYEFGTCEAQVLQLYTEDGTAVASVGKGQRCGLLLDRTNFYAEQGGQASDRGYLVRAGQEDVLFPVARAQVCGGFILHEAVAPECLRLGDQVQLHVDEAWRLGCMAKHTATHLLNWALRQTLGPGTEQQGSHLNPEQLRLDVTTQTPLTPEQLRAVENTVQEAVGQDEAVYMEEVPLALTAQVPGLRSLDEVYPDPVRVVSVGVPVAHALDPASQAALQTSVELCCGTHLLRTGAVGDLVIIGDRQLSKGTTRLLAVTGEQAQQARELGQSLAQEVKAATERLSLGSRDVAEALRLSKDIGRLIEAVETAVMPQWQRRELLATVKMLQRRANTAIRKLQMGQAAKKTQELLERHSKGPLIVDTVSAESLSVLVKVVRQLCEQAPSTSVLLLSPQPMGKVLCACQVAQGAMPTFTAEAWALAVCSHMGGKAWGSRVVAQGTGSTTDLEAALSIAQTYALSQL
UniProt Q9NXR5, sequence (Q9NXR5 whole entry, looked up): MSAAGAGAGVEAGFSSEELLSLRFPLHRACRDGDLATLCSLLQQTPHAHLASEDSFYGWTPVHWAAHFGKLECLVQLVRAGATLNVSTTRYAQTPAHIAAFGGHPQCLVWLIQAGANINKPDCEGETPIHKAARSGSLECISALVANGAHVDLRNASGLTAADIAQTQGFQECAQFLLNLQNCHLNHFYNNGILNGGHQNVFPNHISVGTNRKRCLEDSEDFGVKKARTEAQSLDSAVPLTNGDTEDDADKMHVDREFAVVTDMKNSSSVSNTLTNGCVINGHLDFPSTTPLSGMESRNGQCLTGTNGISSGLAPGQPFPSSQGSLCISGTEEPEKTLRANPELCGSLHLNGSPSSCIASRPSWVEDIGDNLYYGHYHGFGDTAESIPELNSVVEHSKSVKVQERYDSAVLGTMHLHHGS
UniProt Q99943, sequence (Q99943 whole entry, looked up): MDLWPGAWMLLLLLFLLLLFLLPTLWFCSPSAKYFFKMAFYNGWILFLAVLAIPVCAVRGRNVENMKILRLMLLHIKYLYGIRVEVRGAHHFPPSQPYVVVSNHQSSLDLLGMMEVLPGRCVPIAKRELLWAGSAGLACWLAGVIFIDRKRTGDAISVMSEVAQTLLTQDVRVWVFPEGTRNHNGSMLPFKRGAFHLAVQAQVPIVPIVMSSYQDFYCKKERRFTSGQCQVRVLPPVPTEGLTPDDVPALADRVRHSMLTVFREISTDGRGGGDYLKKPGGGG

As to ARMCX3 (UniProt Q9UH62), the log2 fold change in test [1] is 0.023; in test [2], -0.028; in [3], -0.107; in test [4], -0.003; in test [5], 0.067; in test [6] it was -0.057. In addition, the log2 fold change in test [7] was -0.008; in [8], 0.04; in test [9], 0.008; in test [10], -0.002; in test [11], 0.042; in test [12] it was -0.279 (active). Further, the log2 fold change in [13] is 0.036; in test [14], -0.024; in test [15], 0.047.
For the target AGPAT1 (UniProt Q99943), the log2 fold change in [1] is -0.021; in [2], -0.004; in [3], -0.069; in test [4] it was 0.055; in test [5], -0.062; in test [6], 0.043. For the same target, the log2 fold change is -0.058 in [7]; -0.028 in test [8]; 0.028 in test [9]; -0.003 in test [10]; -0.027 in test [11]; -0.27 (active) in test [12]. Also, the log2 fold change in test [13] is 0.106; in test [14] it was -0.029; in test [15], 0.003.
Regarding ACTG1 (UniProt I3L4N8), the log2 fold change in [1] was -0.068; in test [2] it was 0.104; in [3], 0.055; in test [4], -0.045; in [5] it was -0.171; in [6] it was 0.032. The log2 fold change in test [7] is 0.11; in test [8], -0.053; in [9], -0.033; in [10], -0.114; in test [11] it was -0.131; in test [12], 0.358. In addition, the log2 fold change in test [13] is -0.043; in [14], 0.082; in test [15], 0.098.
For APAF1 (UniProt O14727), the log2 fold change in [1] is -0.013; in test [2], 0.116; in test [3] it was -0.036; in test [4] it was 0.025; in test [5], 0.073; in [6] it was -0.091. Also, the log2 fold change in test [7] was -0.026; in [8] it was 0.052; in [9] it was 0; in test [10], 0.026; in [11] it was 0.021; in [12], -0.292 (active). Also, the log2 fold change in test [13] was 0.032; in test [14], 0.057; in [15], 0.032.
As to AARS2 (UniProt Q5JTZ9), the log2 fold change in test [1] was -0.046; in test [2], 0.021; in test [3], -0.018; in test [4], -0.013; in test [5], 0.062; in test [6], -0.046. Further, the log2 fold change in [7] was 0.023; in test [8], 0.053; in test [9] it was 0.016; in test [10] it was -0.05; in [11] it was -0.004; in test [12], -0.243 (active). The log2 fold change in [13] is 0.085; in [14] it was 0.028; in test [15], 0.035.
Turning to ANKRD10 (UniProt Q9NXR5), the log2 fold change in [1] is -0.042; in test [2], -0.021; in test [3], -0.05; in [4] it was 0.021; in [5] it was 0.012; in [6], 0.001. The log2 fold change is -0.028 in test [7]; 0.036 in test [8]; 0.168 in test [9]; -0.029 in test [10]; 0 in test [11]; -0.589 (active) in test [12]. Besides, the log2 fold change is 0.037 in test [13] and -0.066 in test [14].
